# Screens from PubChem.
# MITF inh: inhibitors of MITF, primary screen, MITF inhibitor project, cell-based, luminescence; TRPM1 promoter luciferase, 24 h; inhibition, % (test concentration not listed); hit rate 0.28% among 37,000; AID 2240, 2010; in the data active = inhibition above about 85%; inconclusive = no clear call, values can overlap the other calls; inactive = below about 68%;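 also: human melanocyte line stably carrying TRPM1 promoter luciferase reporter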
# Hedgehog inh: Hedgehog pathway signaling inhibitors, primary screen, luminescence, Shh-LIGHT2 cells, Gli-luciferase; Shh-LIGHT2 Gli-luciferase reporter, 30 h; inhibition, % (concentration not given with the values); hit rate 2.1% among 22,000; AID 2313, 2010;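 active = mean inhibition across valid replicates above about 65%, limit read from the data; inconclusive = mean under the limit, yet half or more replicates past it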;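 also: pathway switched on by Shh-conditioned medium diluted 1 in 25 in low serum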
# NOMO-1 viab: NOMO-1 AML cell viability reduction, primary screen, STK33 inhibitor project, CellTiter-Glo luminescence; NOMO-1 AML viability, 72 h; inhibition, % (test concentration not listed); hit rate 7.5% among 37,000; AID 2330, 2010; in the data active = inhibition above about 80%; inconclusive = no clear call, values can overlap the other calls
# Starred values were filed as active, the others as inactive; ? = inconclusive; nt = no result shown. Shown are actives, neighbours in structure and some others; about 7.8% of the full set was active somewhere.
SMILES,MITF inh,Hedgehog inh,NOMO-1 viab
Cc1ccc(S(=O)(=O)Nc2ccc3c(c2)C(=O)N([C@@H](C)CO)C[C@H](C)[C@H](CN(C)Cc2ccc(C(=O)Nc4ccccc4N)cc2)O3)cc1,33.8,nt,109.9*
Cc1ccc(S(=O)(=O)N(C)C[C@H]2Oc3ccc(NC(=O)NC4CCCCC4)cc3CC(=O)N([C@H](C)CO)C[C@H]2C)cc1,7.0,18.1,22.4
CCN1C2=C(C(=O)CCC2)C(c2cccc(O)c2)C2=C1CCCC2=O,11.6,1.0,-0.7
C[C@H]1CN([C@@H](C)CO)C(=O)c2cccc(NC(=O)c3cnccn3)c2O[C@@H]1CN(C)Cc1ccc(C(=O)Nc2ccccc2N)cc1,8.4,nt,107.8*
C[C@H](CO)N1C[C@H](C)[C@@H](CN(C)S(=O)(=O)c2ccc(Cl)cc2)Oc2c(NC(=O)C3CCCCC3)cccc2C1=O,-4.0,-20.3,33.4
C[C@H]1CN([C@@H](C)CO)C(=O)Cc2cc(NS(=O)(=O)c3ccccc3)ccc2O[C@@H]1CN(C)Cc1ccc(Cl)c(Cl)c1,21.5,24.6,122.4*
C[C@@H]1CN([C@H](C)CO)C(=O)c2cc(NC(=O)Cc3cn(C)c4ccccc34)ccc2O[C@@H]1CN(C)Cc1ccc(Cl)c(Cl)c1,49.4,23.6,111.7*
C[C@@H]1CN([C@@H](C)CO)C(=O)Cc2cc(NC(=O)Nc3ccc(C(F)(F)F)cc3)ccc2O[C@@H]1CN(C)S(C)(=O)=O,13.8,nt,114.4*
Cc1ccc(C)c(NC(=O)c2ccc(OCC(=O)Nc3cccc(Cl)c3)cc2)c1,-17.9,nt,5.9
C[C@@H]1CN([C@@H](C)CO)C(=O)c2cccc(NC(=O)Nc3ccc(C(F)(F)F)cc3)c2O[C@@H]1CN(C)Cc1ccc(Cl)c(Cl)c1,-5.4,2.2,?
CCc1ccc(OCCCn2cc(/C=C3/C(=N)N4C=CSC4=NC3=O)c3ccccc32)cc1,12.6,24.0,54.0
CCN(CC(=O)Nc1cccc(Cl)c1C)S(=O)(=O)c1ccc(F)cc1,-7.6,nt,20.5
Cc1ccc(S(=O)(=O)N(C)C[C@H]2Oc3ccc(NC(=O)Nc4ccc(C(F)(F)F)cc4)cc3CC(=O)N([C@H](C)CO)C[C@H]2C)cc1,23.4,7.4,114.6*
COc1ccc2cc3[n+](cc2c1OC)CCc1cc2c(cc1-3)OCO2,50.5,16.6,110.0*
CC(Sc1nnc(-c2ccc(Br)cc2)n1-c1ccccc1)C(=O)O (stereo unspecified),-17.4,nt,14.1
CC(C)(C)C(=O)CSc1nnc(-c2ccncc2)n1-c1ccc(Br)cc1,-7.9,nt,32.0
S=C(NCc1ccco1)NCC1CC(c2ccccc2)=NO1 (stereo unspecified),-13.4,nt,-42.8
C=C1C(=O)O[C@H]2C3=C(C)CCC[C@]3(C)C(=O)C[C@@H]12,78.3,76.1*,121.4*
COC(=O)c1ccccc1NC(=O)NCc1ccc(C(=O)O)cc1,-7.7,nt,-18.9
CCc1ccc2oc(-c3ccc(C)c(NC(=O)COc4ccccc4)c3)nc2c1,-15.2,nt,-5.1
Cc1ccc(C(=O)CC2(O)C(=O)N(CC(N)=O)c3ccccc32)s1 (stereo unspecified),4.6,nt,-1.2
COC(=O)C1=C(C)N=c2s/c(=C/c3ccc(OC)cc3)c(=O)n2C1c1cccs1 (stereo unspecified),-14.2,-38.9,?
C[C@@H]1CN([C@@H](C)CO)C(=O)c2cccc(NC(=O)Nc3ccc4c(c3)OCO4)c2O[C@H]1CN(C)Cc1ccc2c(c1)OCO2,4.6,-45.5,93.0*
c1ccc(-n2nnnc2CSc2ncn[nH]2)cc1,-17.6,nt,-3.7
CNS(=O)(=O)c1ccc(NC(=O)c2cc(-c3cccnc3)nc3ccc(Br)cc23)cc1,1.6,nt,33.8
SMILES,MITF inh,Hedgehog inh,NOMO-1 viab
C[C@H](CO)N1C[C@H](C)[C@@H](CN(C)Cc2ccccc2)Oc2c(NC(=O)Nc3ccc4c(c3)OCO4)cccc2C1=O,-13.7,-12.8,61.0
O=C(Nc1ccc(OCc2nc3ccccc3s2)cc1)c1cccc(I)c1,-7.1,nt,105.5*
CC(CNC1CCCCC1)OC(=O)c1ccccc1 (stereo unspecified),10.6,-55.3,21.7
C[C@@H]1CN([C@H](C)CO)C(=O)c2cccc(NC(=O)Nc3ccc4c(c3)OCO4)c2O[C@@H]1CN(C)Cc1ccncc1,-3.6,6.9,-12.4
CCOC(=O)c1c(CN2CCCCC2)n(-c2ccccc2)c2cc(Br)c(OC)cc12,2.9,-8.2,39.8
COc1ccc([N+](=O)[O-])cc1N(CC(=O)Nc1cc(Cl)ccc1Cl)S(C)(=O)=O,6.8,nt,-6.5
Cc1ccc(S(=O)(=O)N(C)C[C@@H]2Oc3ccc(NC(=O)Nc4ccc(C(F)(F)F)cc4)cc3C(=O)N([C@@H](C)CO)C[C@H]2C)cc1,-2.4,-7.7,75.3
CS/C(NCC1CC1)=C(/C#N)C(=O)c1ccc(Cl)cc1,46.0,nt,111.2*
Cc1nccn1CC(O)COc1ccccc1Br (stereo unspecified),1.4,nt,-1.6
C[C@@H]1CN([C@@H](C)CO)C(=O)c2cccc(NC(=O)NC3CCCCC3)c2O[C@H]1CN(C)Cc1ccc(C(F)(F)F)cc1,21.0,-33.7,92.6*
CCOc1ccc(C)cc1S(=O)(=O)Nc1cccnc1,-6.6,nt,44.5
C[C@@H]1CN([C@H](C)CO)C(=O)c2cc(NC(=O)Nc3ccc4c(c3)OCO4)ccc2O[C@H]1CN(C)Cc1ccc(Cl)c(Cl)c1,6.2,4.3,49.1
Cc1c(NS(=O)(=O)c2cccc3nonc23)c(=O)n(-c2ccccc2)n1C,-3.9,nt,24.3
COc1ccc(NC(=O)Nc2ccc3c(c2)CC(=O)N([C@H](C)CO)C[C@@H](C)[C@H](CN(C)Cc2ccc(C(F)(F)F)cc2)O3)cc1,4.9,-33.2,112.7*
C[C@H]1CN([C@@H](C)CO)C(=O)Cc2cc(NS(=O)(=O)c3ccc(F)cc3)ccc2O[C@H]1CN(C)Cc1ccc(Oc2ccccc2)cc1,19.7,15.8,122.2*
c1ccc(SCCN2CCN(CCSc3ccccc3)CC2)cc1,1.2,?,29.8
C[C@H]1CN([C@@H](C)CO)C(=O)c2cc(NC(=O)Cc3cn(C)c4ccccc34)ccc2O[C@H]1CN(C)Cc1ccncc1,18.5,-0.9,73.4
O=C(Cn1cnc2ccccc2c1=O)Nc1ccccc1Cl,-11.6,nt,-2.0
O=C(/C=C/c1ccc(O)c(O)c1)O[C@@H]1C[C@](O)(C(=O)O)C[C@@H](O)[C@H]1O,0.4,-31.9,16.5
Cc1ccc(C(=O)CC2(O)C(=O)N(Cc3cccc4ccccc34)c3ccccc32)o1 (stereo unspecified),16.7,nt,36.1
CC(Oc1ccccc1-c1ccccc1)c1n[nH]c(=S)n1-c1ccccc1 (stereo unspecified),11.2,69.4*,10.7
C[C@@H]1CN([C@@H](C)CO)C(=O)c2cc(NS(=O)(=O)c3ccc(Cl)cc3)ccc2O[C@H]1CN(C)Cc1ccc(Oc2ccccc2)cc1,43.4,19.7,108.8*
